From PubChem BioAssay (Tox21)
Inconclusive results are not listed. Calls of active or inactive are those of the source. Unless noted, calls come from the whole dose curve; as a rule, active = well fitted curve in the direction sought with a large enough effect in the repeat runs; inconclusive = weak or mixed curves; inactive = no such curve, though single readings can be large; an effect the other way counts as inactive or inconclusive.

Columns and labels:
[1] = target: Peroxisome proliferator-activated receptor delta (Homo sapiens) (UniProt Q03181); test: qHTS assay to identify small molecule agonists of the peroxisome proliferator-activated receptor delta (PPARd) signaling pathway (AID 743212; calls by dose curve)
Peroxisome proliferator-activated receptor delta (Homo sapiens), sequence (Q03181 whole entry, looked up): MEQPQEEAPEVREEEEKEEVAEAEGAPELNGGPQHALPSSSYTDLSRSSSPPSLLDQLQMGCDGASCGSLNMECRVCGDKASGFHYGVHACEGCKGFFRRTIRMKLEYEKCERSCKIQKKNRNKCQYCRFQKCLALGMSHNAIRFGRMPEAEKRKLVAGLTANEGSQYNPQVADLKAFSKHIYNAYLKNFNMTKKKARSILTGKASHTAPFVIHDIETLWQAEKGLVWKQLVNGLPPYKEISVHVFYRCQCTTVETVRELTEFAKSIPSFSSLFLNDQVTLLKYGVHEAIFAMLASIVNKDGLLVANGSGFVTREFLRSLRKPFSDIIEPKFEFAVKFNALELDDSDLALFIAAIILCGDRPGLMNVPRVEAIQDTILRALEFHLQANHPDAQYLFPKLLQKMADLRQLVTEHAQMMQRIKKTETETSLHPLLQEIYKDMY
How it was run: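 Cells expressing a UAS-driven beta-lactamase reporter (PPARd-bla HEK293H) were given test compounds after a 5 h settle and kept at 37 C. Reporter activity was then measured as FRET fluorescence using LiveBLAzer B/G substrate.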

[2] = target: Peroxisome proliferator-activated receptor delta (Homo sapiens) (UniProt Q03181); test: qHTS assay to identify small molecule antagonists of the peroxisome proliferator-activated receptor delta (PPARd) signaling pathway (AID 743215; active = well fitted inhibition curve with a large enough effect in the signal ratio in the repeat runs, not every such curve was filed as active; the % refers to the signal ratio;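 note: cells stimulated with agonist L165041 at 300 nM final during compound exposure; series mostly up to about 62 µM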)
How it was run: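 Screen format: qHTS, antagonist mode. HEK293H PPARd-bla cells received compound and 300 nM L165041 (final), 17 h, 37 C. Beta-lactamase detected via FRET substrate fluorescence, 2 h, room temperature.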

[3] = qHTS assay to identify small molecule agonists of the farnesoid-X-receptor (FXR) signaling pathway - cell viability counter screen (AID 743218); note: nearly all actives have a fitted effect of over 45% in size
How it was run: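 Same-well cytotoxicity check on FXR-UAS-bla HEK 293T cells: 5 h attachment, 16 h compound at 37 C, CellTiter-Glo luminescence read at room temperature after 30 min.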

[4] = qHTS assay to identify small molecule antagonists of the farnesoid-X-receptor (FXR) signaling pathway - cell viability counter screen (AID 743221; active = well fitted cell-killing curve with a large enough effect in the repeat runs, not every such curve was filed as active; note: nearly all actives have a fitted effect of over 50% in size)
How it was run: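 Cytotoxicity counter screen run in the FXR-bla reporter wells: HEK 293T cells exposed to compound with 50 uM (final) chenodeoxycholic acid for 16 h, 37 C, then viability measured by CellTiter-Glo luminescence after 30 min, room temperature.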

[5] = target: Vitamin D3 receptor (Homo sapiens) (UniProt P11473); test: qHTS assay to identify small molecule agonists of the vitamin D receptor (VDR) signaling pathway (AID 743222; calls by dose curve)
Vitamin D3 receptor (Homo sapiens), sequence (P11473 whole entry, looked up): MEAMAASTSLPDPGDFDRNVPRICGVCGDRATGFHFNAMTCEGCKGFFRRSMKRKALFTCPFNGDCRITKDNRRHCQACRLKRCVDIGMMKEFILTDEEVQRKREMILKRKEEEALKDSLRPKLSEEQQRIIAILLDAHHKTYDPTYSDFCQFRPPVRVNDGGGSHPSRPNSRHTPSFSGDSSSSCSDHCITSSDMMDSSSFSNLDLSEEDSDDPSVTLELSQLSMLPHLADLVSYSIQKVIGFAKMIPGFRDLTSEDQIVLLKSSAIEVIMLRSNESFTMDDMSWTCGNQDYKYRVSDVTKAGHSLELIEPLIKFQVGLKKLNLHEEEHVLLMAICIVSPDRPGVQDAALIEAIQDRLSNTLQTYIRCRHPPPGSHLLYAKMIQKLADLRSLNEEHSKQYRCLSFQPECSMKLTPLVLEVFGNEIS
How it was run: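 Using LiveBLAzer B/G FRET detection, agonism was scored in VDR-bla cells exposed overnight (16 h, 37C) to DMSO-dissolved compounds; substrate incubation was 2 h at room temperature.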

[6] = qHTS assay to identify small molecule agonists of the vitamin D receptor (VDR) signaling pathway - cell viability counter screen (AID 743224); note: series mostly up to about 63 µM; nearly all actives have a fitted effect of over 50% in size
How it was run: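 Counter screen for cytotoxicity: VDR-bla cells at 2,000 cells/well, 16 h compound exposure, then CellTiter-Glo luminescence after the beta-lactamase measurement.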

[7] = qHTS assay to identify small molecule antagonists of the peroxisome proliferator-activated receptor delta (PPARd) signaling pathway - cell viability counter screen (AID 743213); note: nearly all actives have a fitted effect of over 50% in size
How it was run: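 Same-well viability: cells pre-incubated 5 h, dosed with compound plus 300 nM L165041, kept 17 h at 37 C, FRET substrate 2 h RT, then CellTiter-Glo 30 min RT and luminescence.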

[8] = target: Vitamin D3 receptor (Homo sapiens) (UniProt P11473); test: qHTS assay to identify small molecule antagonists of the vitamin D receptor (VDR) signaling pathway (AID 743223; active = well fitted inhibition curve with a large enough effect in the signal ratio in the repeat runs, not every such curve was filed as active; the % refers to the signal ratio)
How it was run: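 Antagonist mode: compound added to VDR-bla cells alongside agonist 1alpha,25-dihydroxyvitamin D3 (3 nM final), incubation 16 h at 37C. Read-out is LiveBLAzer FRET fluorescence, 2 h at room temperature.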

[9] = target: Bile acid receptor (Homo sapiens) (UniProt Q96RI1); test: qHTS assay to identify small molecule antagonists of the farnesoid-X-receptor (FXR) signaling pathway (AID 743217; active = well fitted inhibition curve with a large enough effect in the signal ratio in the repeat runs, not every such curve was filed as active; the % refers to the signal ratio)
Bile acid receptor (Homo sapiens), sequence (Q96RI1 whole entry, looked up): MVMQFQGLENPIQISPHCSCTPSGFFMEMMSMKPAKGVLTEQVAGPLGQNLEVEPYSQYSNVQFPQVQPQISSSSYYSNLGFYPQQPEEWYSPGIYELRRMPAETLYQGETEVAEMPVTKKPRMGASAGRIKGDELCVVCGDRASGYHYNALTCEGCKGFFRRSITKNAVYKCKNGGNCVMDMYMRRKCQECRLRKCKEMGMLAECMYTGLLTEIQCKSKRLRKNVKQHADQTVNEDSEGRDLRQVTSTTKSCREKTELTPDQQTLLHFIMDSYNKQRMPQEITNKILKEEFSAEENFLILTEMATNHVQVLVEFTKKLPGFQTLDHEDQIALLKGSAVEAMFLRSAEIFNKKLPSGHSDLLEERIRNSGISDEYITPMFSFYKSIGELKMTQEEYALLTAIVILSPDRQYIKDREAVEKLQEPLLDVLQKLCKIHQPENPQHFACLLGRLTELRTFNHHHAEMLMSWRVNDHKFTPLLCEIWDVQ
How it was run: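 Quantitative HTS, beta-lactamase reporter format: FXR-UAS-bla HEK 293T cells co-treated 16 h at 37 °C with compounds and 50 uM final chenodeoxycholic acid, then read by B/G FRET fluorescence.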

[10] = target: Bile acid receptor (Homo sapiens) (UniProt Q96RI1); test: qHTS assay to identify small molecule agonists of the farnesoid-X-receptor (FXR) signaling pathway (AID 743220; active = well fitted activation curve with a large enough effect in the signal ratio in the repeat runs, not every such curve was filed as active; the % refers to the signal ratio)
How it was run: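 FXR-UAS-bla HEK 293T cells carrying a UAS-driven beta-lactamase reporter were plated for 5 h at 37C/5% CO2, then exposed to DMSO-dissolved Tox21 10K compounds for 16 h at 37C. A LiveBLAzer B/G FRET substrate was loaded for 2 h at room temperature before fluorescence reading.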

Measured: Potency

O=[N+]([O-])c1cccc(I)c1
inactive: [1] | [2] | [3] | [4] | [5] | [6]

C=CCCC
inactive: [1] | [7] | [3] | [4] | [8] | [6]

O=C(Cl)c1cc(Cl)cc(Cl)c1
inactive: [1] | [7] | [3] | [5] | [8] | [6]

COc1ccc(/C=C/c2cc(OC)cc(=O)o2)cc1
not listed: [3] | [6] | [7]
inactive: all other assays above

OCCOc1cccc(OCCO)c1
inactive: [1] | [7] | [3] | [4] | [5] | [6]

O=C(O)c1ccccc1[N+](=O)[O-]
inactive: [1] | [7] | [10] | [5] | [8] | [6]

Nc1cccc2c(=O)[nH][nH]c(=O)c12
inactive: [1] | [2] | [3] | [10] | [4]

CCC(C(=O)O)c1ccc(N2Cc3ccccc3C2=O)cc1 (stereo not drawn)
inactive: [1] | [7] | [3] | [4] | [8] | [6]

S=c1[nH][nH]c(=S)s1
inactive: [1] | [7] | [3] | [5] | [6]

COc1cccc([C@H](O)C2CCN(CCc3ccc(F)cc3)CC2)c1OC
not listed: [7] | [8]
inactive: all other assays above

CCN(CC)CC(=O)OCC(=O)[C@@]1(O)CC[C@H]2[C@@H]3CCC4=CC(=O)CC[C@]4(C)[C@H]3[C@@H](O)C[C@@]21C
inactive: [1] | [7] | [3] | [4] | [5] | [6]

CC(C)(C(=O)O)c1ccc(C(O)CCCN2CCC(C(O)(c3ccccc3)c3ccccc3)CC2)cc1 (stereo not drawn)
inactive: [1] | [7] | [3] | [4] | [5] | [6]

Cc1cc(C)c(C)c(O)c1
inactive: [1] | [2] | [3] | [8]

O=C(OCCN1CCOCC1)c1cccnc1Nc1cccc(C(F)(F)F)c1
inactive: [1] | [7] | [3] | [8] | [6]

CC(CCl)OC(C)CCl (stereo not drawn)
inactive: [1] | [7] | [3] | [4] | [6]

O=C(O)c1ccc(O)c(O)c1
inactive: [1] | [2] | [3] | [4] | [6]

CC(C)(Cc1c[nH]c2ccccc12)NCC(O)COc1ccccc1C#N (stereo not drawn)
inactive: [1] | [2] | [9] | [10]

O=C(OCCCCCOC(=O)c1ccccc1)c1ccccc1
inactive: [1] | [7] | [3] | [4] | [6]

FC1(F)C(F)(F)C(F)(F)C2(F)C(F)(C1(F)F)C(F)(F)C(F)(F)C1(F)C(F)(F)C(F)(F)C(F)(F)C(F)(F)C12F (stereo not drawn)
inactive: [1] | [7] | [3] | [4] | [5] | [6]

CC(COc1ccccc1)NC(C)C(O)c1ccc(O)cc1 (stereo not drawn)
inactive: [1] | [2] | [3] | [10] | [4]

C[C@H](CN1CCCC1)C(=O)c1ccc(C(F)(F)F)cc1
not listed: [5] | [7] | [8]
inactive: all other assays above

CCc1cnc(C(=O)O)c(C(=O)O)c1
not listed: [2] | [9] | [10]
inactive: all other assays above

C/C(=C(\CCO)SS/C(CCO)=C(\C)N(C=O)Cc1cnc(C)nc1N)N(C=O)Cc1cnc(C)nc1N
not listed: [2] | [9] | [10]
inactive: all other assays above

FC(F)(Cl)C(F)(Cl)Cl
inactive: [1] | [7] | [5] | [8]

CC(C)=CCC[C@H](C)CCO
inactive: [1] | [7] | [3] | [4] | [6]

Cc1c(Cl)cccc1[N+](=O)[O-]
inactive: [1] | [2] | [3] | [10] | [4] | [6]
